# Data: PubChem BioAssay (EPA / NIEHS)
# Records with an inconclusive call do not appear. Some structures have more than one record in an assay (separate samples or runs), and their calls can disagree. The source made the active and inactive calls. How the source made its calls, unless noted: active means hit-call score of the fitted dose curve at least 0.9, where 1 is the maximum; inactive means score below 0.9.
# How the values were obtained:
# [1] = target: Paired box protein Pax-6 (Homo sapiens) (UniProt P26367); test: ATG_Pax6_CIS: Attagene CIS-FACTORIAL HepG2 Assay for human Paired Box 6 (PAX6) (AID 2282956); details: HepG2 CIS-FACTORIAL PAX6 reporter transcription, RNA readout; actives raise or lower the signal
# Method in brief: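 Transient MRTU transfection of HepG2 → compound exposure 24 h → TriZol RNA, oligo(dT) RT → PCR, 6-FAM primer extension, HpaI cut → capillary electrophoresis; activity fitted both directions against DMSO.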
# [2] = ATG_PXRE_CIS: Attagene CIS-FACTORIAL HepG2 Assay for human Pregnane X Receptor Element (PXRE) (AID 2282957); details: HepG2 Attagene CIS-FACTORIAL PXRE reporter, mRNA; actives raise or lower the signal
# Method in brief: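 Transiently transfected HepG2 cells were dosed and incubated for 24 h. RNA was then isolated, DNase-treated, reverse-transcribed and reporter sequences amplified. Labeled, HpaI-digested fragments were quantified by capillary electrophoresis against DMSO.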
# [3] = ATG_RORE_CIS: Attagene CIS-FACTORIAL HepG2 Assay for human RAR-related Orphan Receptor Element (RORE) (AID 2282959); details: HepG2 Attagene cis-factorial RORE reporter, mRNA; actives raise or lower the signal
# Method in brief: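 Transfect HepG2 with MRTUs; treat 24 h; extract RNA; RT with oligo(dT); PCR with reporter-specific primers; 6-FAM primer extension; HpaI digest 2 h at 37 C; capillary electrophoresis. Fit vs DMSO, bidirectional.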
# [4] = ATG_Sox_CIS: Attagene CIS-FACTORIAL HepG2 Assay for human SRY-box transcription factor (SOX) (AID 2282960); details: HepG2 Attagene cis-factorial SOX reporter, mRNA; actives raise or lower the signal
# Method in brief: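 Fluorescence-labelled cDNA fragments from reporter transcripts, sized by CE, give the signal. Cells: HepG2, transiently transfected with cis-regulated reporter units. Exposure 24 h; DMSO negative control; bidirectional curve fitting.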
# [5] = target: Transcription factor Sp1 (Homo sapiens) (UniProt P08047); test: ATG_Sp1_CIS: Attagene CIS-FACTORIAL HepG2 Assay for human Specificity Protein 1 (Sp1) (AID 2282961); details: HepG2 Sp1 cis-reporter transcription, actives raise or lower the signal
# Method in brief: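 Chemicals are dosed onto HepG2 cells transfected with multiple cis-promoter reporter constructs, and after 24 h reporter RNA is reverse-transcribed, PCR-amplified and resolved by capillary electrophoresis for fluorescence quantitation; activity is scored up or down against DMSO.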
# [6] = ATG_SREBP_CIS: Attagene CIS-FACTORIAL HepG2 Assay for human Sterol Regulatory Element Binding (SREBP) (AID 2282962); details: HepG2 Attagene cis-factorial SREBP reporter, mRNA; actives raise or lower the signal
# Method in brief: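 Transfected HepG2 (cis-regulated reporter library, endogenous TFs) → compound 24 h → total RNA → oligo(dT) RT → reporter-specific PCR → FAM primer extension, HpaI cut → CE fluorescence. Fit bidirectional vs DMSO.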
# [7] = target: Signal transducer and activator of transcription 3 (Homo sapiens) (UniProt P40763); test: ATG_STAT3_CIS: Attagene CIS-FACTORIAL HepG2 Assay for human Signal Transducer and Activator of Transcription 3 (STAT3) (AID 2282963); details: HepG2, Attagene cis-factorial STAT3 reporter transcription; actives raise or lower the signal
# Method in brief: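 HepG2 cells transiently transfected with cis-element-driven multiple reporter transcription units; after 24 h chemical exposure, reporter mRNA measured by RT-PCR, 6-FAM primer-extension labelling, HpaI digestion and capillary electrophoresis. Bidirectional fitting versus DMSO baseline.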
# [8] = ATG_TA_CIS: Attagene CIS-FACTORIAL HepG2 Assay for human TA Basal Promoter (AID 2282964); details: HepG2 Attagene CIS-factorial TA basal promoter reporter; actives raise or lower the signal
# Method in brief: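 HepG2 cells transiently transfected with multiple reporter units under cis promoter elements, reporting endogenous transcription factor activity; this endpoint tracks the TA basal promoter as background control. Reporter mRNA after 24 h dosing measured by RT-PCR/capillary electrophoresis; bidirectional fits versus DMSO.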
# [9] = ATG_TCF_b_cat_CIS: Attagene CIS-FACTORIAL HepG2 Assay for human T-Cell-Factor with beta-catenin (TCF/b-cat) (AID 2282965); details: HepG2 TCF/beta-catenin cis-reporter transcription, actives raise or lower the signal
# Method in brief: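 HepG2 cells transiently transfected with multiple cis-promoter-regulated reporter transcription units, so endogenous transcription factor activity is measured. Reporter mRNA read 24 hours after dosing by RT-PCR, fluorescent labelling and capillary electrophoresis; bidirectional fitting against DMSO.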
# [10] = ATG_TAL_CIS: Attagene CIS-FACTORIAL HepG2 Assay for human TAL Basal Promoter (AID 2282966); details: HepG2 Attagene cis-factorial TAL promoter reporter; actives raise or lower the signal;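 further: background control endpoint measuring basal TAL promoter reporter mRNA not a specific factor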
# Method in brief: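 Readout: reporter mRNA, fluorescence by CE. System: HepG2, transient multi-reporter transfection, endogenous TF activity. Exposure: 24 h. Analysis: bidirectional, DMSO-normalized; background control.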
# [11] = ATG_TGFb_CIS: Attagene CIS-FACTORIAL HepG2 Assay for human Transforming Growth Factor (TGF) (AID 2282967); details: HepG2 Attagene CIS TGFb reporter, mRNA transcription; actives raise or lower the signal
# Method in brief: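 HepG2 cells transiently transfected with cis-promoter-driven multiple reporter units measure endogenous TF activity; reporter mRNA quantified at 24 h by RT-PCR, FAM labeling, HpaI digestion and capillary electrophoresis. Bidirectional fit vs DMSO.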
# [12] = ATG_VDRE_CIS: Attagene CIS-FACTORIAL HepG2 Assay for human Vitamin D Receptor Element (VDRE) (AID 2282968); details: HepG2 VDRE cis-reporter transcription, actives raise or lower the signal
# Method in brief: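 HepG2 cells transiently transfected with cis-element reporter units, dosed 24 h; reporter mRNA measured by RT-PCR, 6-FAM labeling, HpaI digestion and capillary electrophoresis. Activity fitted bidirectionally against DMSO baseline.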
# [13] = target: Nuclear receptor subfamily 1 group I member 3 (Homo sapiens) (UniProt Q14994); test: ATG_CAR_TRANS: Attagene TRANS-FACTORIAL HepG2 Assay for human Constitutive Androstane Receptor (CAR) (AID 2282969; active means hit-call score of the fitted dose curve at least 0.9, where 1 is the maximum;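 further: activators raise reporter mRNA above DMSO so AC50 marks induction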); details: HepG2 Attagene TRANS-FACTORIAL CAR reporter
# Method in brief: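 HepG2 cells transiently transfected with multiplexed GAL4-UAS reporter units expressing chimeric NR-Gal4 proteins; compound exposure 24 h. Reporter mRNA measured by RT-PCR, 6-FAM labelling, HpaI digestion and capillary electrophoresis; gain-of-signal fitted against DMSO baseline.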
# [14] = target: Steroid hormone receptor ERR1 (Homo sapiens) (UniProt P11474); test: ATG_ERRa_TRANS: Attagene TRANS-FACTORIAL HepG2 Assay for human Estrogen-Related Receptor alpha (ERRa) (AID 2282971; active means hit-call score of the fitted dose curve at least 0.9, where 1 is the maximum); details: HepG2 Attagene TRANS reporter, ERRa transactivation
# Method in brief: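 HepG2 cells were transiently transfected with multiple GAL4-UAS reporter units, then dosed with compound for 24 h. Total RNA was reverse-transcribed, reporter cDNA PCR-amplified and fluorescently labelled, and fragments resolved by capillary electrophoresis; induction was compared with DMSO.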
# [15] = target: X-box-binding protein 1 (Homo sapiens) (UniProt P17861); test: ATG_Xbp1_CIS: Attagene CIS-FACTORIAL HepG2 Assay for human X-box Binding Protein 1 (XBP1) (AID 2282972); details: HepG2 XBP1 cis-element reporter, Attagene multiplex; actives raise or lower the signal
# Method in brief: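 HepG2, transient MRTU transfection (cis-promoter driven), 24 h compound exposure. Total RNA → oligo(dT) RT → PCR → 6-FAM labeling → HpaI cut → CE. Bidirectional fit vs DMSO.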
# [16] = ATG_M_19_TRANS: Attagene TRANS-FACTORIAL HepG2 Assay for M19 Transcription Factor (Internal Marker) (AID 2282974; active means hit-call score of the fitted dose curve at least 0.9, where 1 is the maximum); details: HepG2 Attagene TRANS-FACTORIAL M19 internal marker reporter
# Method in brief: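 Multiplexed TRANS format: HepG2 liver cells bearing transient GAL4-UAS reporter units, chemical treatment 24 h, reporter transcripts quantified by RT-PCR plus capillary electrophoresis. DMSO defines baseline.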
# [17] = target: Estrogen-related receptor gamma (Homo sapiens) (UniProt P62508); test: ATG_ERRg_TRANS: Attagene TRANS-FACTORIAL HepG2 Assay for human Estrogen-Related Receptor gamma (ERRg) (AID 2282977; active means hit-call score of the fitted dose curve at least 0.9, where 1 is the maximum;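 further: hits increase reporter signal over DMSO so potencies reflect activators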); details: HepG2 Attagene TRANS reporter, ERRg transactivation
# Method in brief: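 Transient HepG2 transfectants, 24 h compound exposure, GAL4-UAS reporter mRNA by RT-PCR/6-FAM labelling/capillary electrophoresis; positive direction vs DMSO.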
# [18] = ATG_GAL4_TRANS: Attagene TRANS-FACTORIAL HepG2 Assay for GAL4 (Internal Marker) (AID 2282976; active means hit-call score of the fitted dose curve at least 0.9, where 1 is the maximum); details: HepG2 Attagene TRANS GAL4 internal marker reporter
# Method in brief: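 Fluorescence from capillary electrophoresis of labelled RT-PCR products quantifies reporter mRNA induction after 24 h dosing of HepG2 cells carrying transfected GAL4-UAS reporter transcription units. Vehicle DMSO serves as baseline.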
# [19] = ATG_PPRE_CIS: Attagene CIS-FACTORIAL HepG2 Assay for human Peroxisome Proliferator-activated Response Element (PPRE) (AID 2282958); details: HepG2 PPRE cis-element reporter, Attagene transcription factor profiling; actives raise or lower the signal
# Method in brief: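 DMSO served as negative control and baseline for bidirectional curve fitting. Signal came from PPRE-regulated reporter mRNA in HepG2 cells, measured 24 h post-dosing by RT-PCR, 6-FAM primer extension and capillary electrophoresis.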
# X-box-binding protein 1 (Homo sapiens), sequence (P17861 whole entry, looked up): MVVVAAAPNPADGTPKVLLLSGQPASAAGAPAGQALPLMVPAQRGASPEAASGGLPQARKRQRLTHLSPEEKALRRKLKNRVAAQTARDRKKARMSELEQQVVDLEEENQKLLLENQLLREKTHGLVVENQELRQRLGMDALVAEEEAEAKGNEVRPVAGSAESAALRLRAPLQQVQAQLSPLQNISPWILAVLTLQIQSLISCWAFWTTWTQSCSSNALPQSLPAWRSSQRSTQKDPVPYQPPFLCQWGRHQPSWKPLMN
# Signal transducer and activator of transcription 3 (Homo sapiens), sequence (P40763 whole entry, looked up): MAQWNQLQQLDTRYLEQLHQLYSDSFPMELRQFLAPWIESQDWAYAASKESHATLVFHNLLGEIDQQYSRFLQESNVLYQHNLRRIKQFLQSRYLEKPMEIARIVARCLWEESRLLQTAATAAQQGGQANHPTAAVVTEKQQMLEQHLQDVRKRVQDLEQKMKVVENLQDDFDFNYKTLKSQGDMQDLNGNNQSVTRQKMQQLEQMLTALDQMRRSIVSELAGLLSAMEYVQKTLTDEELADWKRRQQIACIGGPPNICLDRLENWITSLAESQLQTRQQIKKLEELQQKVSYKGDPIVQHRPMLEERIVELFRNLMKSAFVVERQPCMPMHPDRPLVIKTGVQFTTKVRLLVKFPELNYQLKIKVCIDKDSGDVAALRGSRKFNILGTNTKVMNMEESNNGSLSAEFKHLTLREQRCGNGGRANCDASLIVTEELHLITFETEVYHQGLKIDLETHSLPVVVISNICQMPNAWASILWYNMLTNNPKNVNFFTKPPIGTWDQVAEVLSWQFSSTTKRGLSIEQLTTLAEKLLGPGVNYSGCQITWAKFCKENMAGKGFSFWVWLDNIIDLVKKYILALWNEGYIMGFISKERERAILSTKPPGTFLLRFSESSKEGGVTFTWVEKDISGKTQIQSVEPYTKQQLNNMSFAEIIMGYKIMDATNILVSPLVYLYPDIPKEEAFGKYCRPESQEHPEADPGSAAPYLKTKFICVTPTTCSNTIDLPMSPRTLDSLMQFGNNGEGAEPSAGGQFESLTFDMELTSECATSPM
# Paired box protein Pax-6 (Homo sapiens), sequence (P26367 whole entry, looked up): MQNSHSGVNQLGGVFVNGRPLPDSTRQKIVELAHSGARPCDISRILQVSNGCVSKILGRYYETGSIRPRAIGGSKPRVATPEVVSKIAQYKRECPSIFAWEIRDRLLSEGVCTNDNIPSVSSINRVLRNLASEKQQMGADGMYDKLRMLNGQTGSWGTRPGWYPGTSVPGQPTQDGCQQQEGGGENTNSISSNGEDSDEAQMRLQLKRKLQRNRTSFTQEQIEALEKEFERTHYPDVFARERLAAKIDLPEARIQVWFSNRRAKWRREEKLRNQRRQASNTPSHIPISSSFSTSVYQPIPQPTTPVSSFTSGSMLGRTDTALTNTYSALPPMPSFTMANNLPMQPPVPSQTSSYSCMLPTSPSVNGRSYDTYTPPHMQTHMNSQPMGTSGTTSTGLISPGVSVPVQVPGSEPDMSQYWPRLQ
# Transcription factor Sp1 (Homo sapiens), sequence (P08047 whole entry, looked up): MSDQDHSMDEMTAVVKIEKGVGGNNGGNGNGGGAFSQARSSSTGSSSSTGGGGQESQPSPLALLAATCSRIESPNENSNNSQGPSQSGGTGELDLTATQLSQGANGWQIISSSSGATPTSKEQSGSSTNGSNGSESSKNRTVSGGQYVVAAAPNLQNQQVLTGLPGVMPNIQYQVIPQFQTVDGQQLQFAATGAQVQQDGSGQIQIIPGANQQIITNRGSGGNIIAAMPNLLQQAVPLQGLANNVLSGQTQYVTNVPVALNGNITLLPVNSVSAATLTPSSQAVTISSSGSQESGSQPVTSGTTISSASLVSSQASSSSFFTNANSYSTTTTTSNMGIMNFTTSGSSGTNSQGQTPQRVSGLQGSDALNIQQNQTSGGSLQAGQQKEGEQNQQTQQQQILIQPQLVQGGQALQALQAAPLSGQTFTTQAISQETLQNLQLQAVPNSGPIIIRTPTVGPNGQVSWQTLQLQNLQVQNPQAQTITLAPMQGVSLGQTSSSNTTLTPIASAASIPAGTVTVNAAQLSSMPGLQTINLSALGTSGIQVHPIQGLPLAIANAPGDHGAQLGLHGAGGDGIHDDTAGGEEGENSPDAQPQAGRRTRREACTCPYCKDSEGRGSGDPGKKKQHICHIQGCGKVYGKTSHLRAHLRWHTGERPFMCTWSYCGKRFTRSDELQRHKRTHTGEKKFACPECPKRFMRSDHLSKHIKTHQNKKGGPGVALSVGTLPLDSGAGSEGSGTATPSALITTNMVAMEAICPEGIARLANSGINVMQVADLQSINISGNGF
# Steroid hormone receptor ERR1 (Homo sapiens), sequence (P11474 whole entry, looked up, the tested form may be a part): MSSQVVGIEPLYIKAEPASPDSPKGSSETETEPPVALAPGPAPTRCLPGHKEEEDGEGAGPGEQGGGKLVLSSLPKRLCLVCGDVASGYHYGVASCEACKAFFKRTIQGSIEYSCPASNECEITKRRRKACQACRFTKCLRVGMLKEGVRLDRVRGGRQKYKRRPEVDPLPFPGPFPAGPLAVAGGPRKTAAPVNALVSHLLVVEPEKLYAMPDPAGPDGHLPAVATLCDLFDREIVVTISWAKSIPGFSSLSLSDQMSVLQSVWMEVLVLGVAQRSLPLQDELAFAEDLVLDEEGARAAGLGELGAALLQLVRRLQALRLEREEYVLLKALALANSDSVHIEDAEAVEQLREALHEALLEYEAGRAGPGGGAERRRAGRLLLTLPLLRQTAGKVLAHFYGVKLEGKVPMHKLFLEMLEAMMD
# Nuclear receptor subfamily 1 group I member 3 (Homo sapiens), sequence (Q14994 whole entry, looked up, the tested form may be a part): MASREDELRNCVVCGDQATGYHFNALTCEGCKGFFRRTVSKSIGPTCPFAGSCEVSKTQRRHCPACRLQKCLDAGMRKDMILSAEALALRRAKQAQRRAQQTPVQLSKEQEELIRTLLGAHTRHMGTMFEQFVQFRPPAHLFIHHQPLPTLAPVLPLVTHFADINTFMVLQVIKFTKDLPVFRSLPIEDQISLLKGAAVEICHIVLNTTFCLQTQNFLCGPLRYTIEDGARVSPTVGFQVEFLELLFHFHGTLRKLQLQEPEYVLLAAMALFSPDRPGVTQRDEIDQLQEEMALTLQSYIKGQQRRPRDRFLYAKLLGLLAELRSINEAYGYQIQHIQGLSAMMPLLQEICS
# Estrogen-related receptor gamma (Homo sapiens), sequence (P62508 whole entry, looked up, the tested form may be a part): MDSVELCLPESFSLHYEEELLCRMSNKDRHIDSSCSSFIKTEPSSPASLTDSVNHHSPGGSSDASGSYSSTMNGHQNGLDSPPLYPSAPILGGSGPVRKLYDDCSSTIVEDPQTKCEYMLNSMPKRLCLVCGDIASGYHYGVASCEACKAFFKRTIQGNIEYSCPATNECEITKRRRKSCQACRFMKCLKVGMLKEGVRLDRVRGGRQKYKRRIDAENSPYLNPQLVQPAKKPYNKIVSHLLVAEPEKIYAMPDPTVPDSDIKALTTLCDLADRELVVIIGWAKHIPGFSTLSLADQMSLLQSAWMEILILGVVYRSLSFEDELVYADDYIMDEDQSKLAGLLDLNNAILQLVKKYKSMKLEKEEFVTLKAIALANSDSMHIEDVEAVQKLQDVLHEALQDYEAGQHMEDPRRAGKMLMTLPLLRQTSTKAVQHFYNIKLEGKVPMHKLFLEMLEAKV
compound,measurement,setting,value
CC(=O)S[C@H](C(=O)N[C@H]1Cc2ccccc2[C@H]2CCC[C@@H](C(=O)O)N2C1=O)C(C)C,outcome,[1],inactive
same,AC50,[2],40.9 µM (active)
same,outcome,[3],inactive
same,outcome,[4],inactive
same,outcome,[5],inactive
same,outcome,[6],inactive
same,outcome,[7],inactive
same,outcome,[8],inactive
same,outcome,[9],inactive
same,outcome,[10],inactive
same,outcome,[11],inactive
same,outcome,[12],inactive
same,outcome,[13],inactive
same,outcome,[14],inactive
same,outcome,[15],inactive
same,outcome,[16],inactive
same,outcome,[17],inactive
CC(=O)[C@@]1(O)CC[C@H]2[C@@H]3CCC4=CC(=O)CC[C@]4(C)[C@H]3CC[C@@]21C,outcome,[1],inactive
same,outcome,[2],inactive
same,outcome,[3],inactive
same,outcome,[4],inactive
same,outcome,[5],inactive
same,AC50,[6],11.1 µM (active)
same,outcome,[6],inactive
same,outcome,[7],inactive
same,outcome,[8],inactive
same,outcome,[9],inactive
same,outcome,[10],inactive
same,outcome,[11],inactive
same,outcome,[12],inactive
same,outcome,[15],inactive
same,outcome,[16],inactive
same,outcome,[18],inactive
CC(C)(O)c1ccc(CNC(=O)c2cccnc2Oc2ccc(F)cc2)cc1,outcome,[1],inactive
same,AC50,[2],7.12 µM (active)
same,outcome,[3],inactive
same,outcome,[4],inactive
same,outcome,[5],inactive
same,outcome,[7],inactive
same,outcome,[8],inactive
same,outcome,[9],inactive
same,outcome,[10],inactive
same,outcome,[11],inactive
same,outcome,[13],inactive
same,outcome,[14],inactive
same,outcome,[15],inactive
same,outcome,[16],inactive
same,outcome,[18],inactive
O=Cc1ccccc1C=O,outcome,[1],inactive
same,outcome,[2],inactive
same,outcome,[19],inactive
same,outcome,[3],inactive
same,outcome,[4],inactive
same,outcome,[5],inactive
same,outcome,[7],inactive
same,outcome,[8],inactive
same,outcome,[9],inactive
same,outcome,[10],inactive
same,outcome,[11],inactive
same,outcome,[15],inactive
same,outcome,[18],inactive
Nc1nc(Cl)nc2c1ncn2[C@H]1C[C@H](O)[C@@H](CO)O1,outcome,[1],inactive
same,outcome,[2],inactive
same,outcome,[3],inactive
same,outcome,[4],inactive
same,outcome,[5],inactive
same,outcome,[7],inactive
same,outcome,[8],inactive
same,outcome,[9],inactive
same,outcome,[10],inactive
same,outcome,[11],inactive
same,outcome,[12],inactive
same,outcome,[15],inactive
CC(=O)O,outcome,[1],inactive
same,outcome,[2],inactive
same,outcome,[4],inactive
same,outcome,[5],inactive
same,outcome,[6],inactive
same,outcome,[7],inactive
same,outcome,[8],inactive
same,outcome,[9],inactive
same,outcome,[10],inactive
same,outcome,[11],inactive
same,outcome,[15],inactive
same,outcome,[16],inactive
